We go through seven molecules from PubChem BioAssay (Tox21).

A number with no mark means an inactive call. Results filed as inconclusive are left out. Activity calls are given as the source filed them. Unless noted, the call rests on the fitted dose curve; in most records, active means well fitted curve in the direction sought with a large enough effect in the repeat runs; inconclusive means weak or mixed curves; inactive means no such curve, though single readings can be large; an effect the other way counts as inactive or inconclusive.

Experiment [1] can be described thus: A CellTox Green Cytotoxicity Assay to monitor cytotoxicity in HEK293 cells - 32 hour (AID 1224881). Further: nearly all actives have a fitted effect of over 40% in size. The essentials: (§1)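 HEK293 cells, 600/well, were preincubated 5 hours and then exposed to compounds at 37 C for up to 40 hours. A cell-impermeant cyanine dye staining dead-cell DNA was read by fluorescence at 0, 8, 16, 24, 32 and 40 h time points.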
Experiment [2] in a line: A CellTox Green Cytotoxicity Assay to monitor cytotoxicity in HepG2 cells - 32 hour (AID 1224883). Further: nearly all actives have a fitted effect of over 50% in size. The method, boiled down: (§2)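 HepG2 cells, 600/well, preincubated 5 h with CellTox Green dye, then exposed to Tox21 compounds in DMSO at 37 C for up to 40 h. Dead-cell DNA fluorescence read at the indicated time point.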
Experiment [3] in a line: A CellTox Green Cytotoxicity Assay to monitor cytotoxicity in HEK293 cells - 8 hour (AID 1224884). Further: nearly all actives have a fitted effect of over 35% in size. The essentials: as §1
Experiment [4] is described as follows: qHTS RealTime-Glo MT Cell Viability Assay in HepG2 cells - 16 hour (AID 1224885). Further: nearly all actives have a fitted effect of over 50% in size. The method, boiled down: (§3)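 qHTS, HepG2, 600 cells/well, RealTime-Glo (NanoLuc + prosubstrate) added with cells; 5 h preincubation; DMSO compound addition; 37 C; luminescence at 0/8/16/24/32/40 h.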
A general note: Quantitative high-throughput screening tests each substance at several concentrations.

Experiment [5] can be described thus: qHTS RealTime-Glo MT Cell Viability Assay in HEK293 cells - 24 hour (AID 1224886). Further: top concentration of the series differs between compounds; nearly all actives have a fitted effect of over 50% in size. The essentials: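 Assay medium contained NanoLuc luciferase plus cell-permeant prosubstrate, added with HEK293 cells at 600 cells/well. After 5 h at 37 C/5% CO2 compounds were added; plates stayed at 37 C for 40 h with serial luminescence reads.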
Experiment [6] is described as follows: A CellTox Green Cytotoxicity Assay to monitor cytotoxicity in HEK293 cells - 16 hour (AID 1224888). Further: nearly all actives have a fitted effect of over 35% in size. The essentials: as §1
Experiment [7] can be described thus: qHTS RealTime-Glo MT Cell Viability Assay in HepG2 cells - 0 hour (AID 1224889). Further: nearly all actives have a fitted effect of over 50% in size. The essentials: as §3
Experiment [8] can be described thus: A CellTox Green Cytotoxicity Assay to monitor cytotoxicity in HepG2 cells - 8 hour (AID 1224890). Further: nearly all actives have a fitted effect of over 45% in size. The essentials: as §2
Experiment [9] is described as follows: qHTS assay to identify small molecule antagonists of the androgen receptor (AR) signaling pathway using the MDA cell line in the presence of 0.5 nM R1881 - cell viability counter screen (AID 1259242). Further: nearly all actives have a fitted effect of over 45% in size. The essentials: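 MDA-kb2 cells (MMTV-luciferase, AR/GR responsive) were treated with compounds plus 0.5 nM R1881 (final) for 16 hr at 37C, 0% CO2. Viability was then read in the same wells as live-cell protease fluorescence (CellTiter-Fluor, 30 min).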

The target of experiment [10] is Estrogen receptor (Homo sapiens) (UniProt P03372). The experiment can be described thus: qHTS assay to identify small molecule antagonists of the estrogen receptor alpha (ER-alpha) signaling pathway using the BG1 cell line in the presence of 0.1 nM 17-beta-estradiol (AID 1259244). Further: nearly all actives have a fitted effect of over 50% in size. Further: potency means the concentration at half of the fitted maximal effect. The essentials:
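VM7Luc4E2 cells (endogenous full-length ER-alpha, 4×ERE-luciferase), kept 5 days in phenol red-free, charcoal-stripped FBS medium; 4,000 cells/well. Compounds added with 0.1 nM (final) 17beta-estradiol, 22 hr at 37C; luminescence read with ONE-Glo after 30 min.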

Experiment [11] is described as follows: qHTS assay to identify small molecule HDAC inhibitors (AID 1259364). Further: top concentration of the series differs between compounds; nearly all actives have a fitted effect of over 45% in size. The method, boiled down: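 Wild-type HCT-116 cells, plated overnight at 37 C, exposed to compounds 2 hr at 37 C; luminogenic HDAC-Glo substrate then added 30 min at room temperature. Luminescence reports relative endogenous class I/II HDAC activity.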
Experiment [12] in a line: qHTS assay to identify small molecule HDAC inhibitors - cell viability counter screen (AID 1259365). The essentials:
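Counter screen in wild-type HCT-116 cells: compounds dissolved in DMSO are pin-transferred onto overnight-plated cells and left 2hr at 37C. ATP-based CellTiter-Glo luminescence then measures viable cells.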

Experiment [13] can be described thus: qHTS assay to identify small molecule agonists of the sonic hedgehog signaling (Shh) pathway - cell viability counter screen (AID 1259366). Further: nearly all actives have a fitted effect of over 50% in size. Further: potency means the concentration at half of the fitted maximal effect. The essentials:
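Cells are plated at 2,000 per well and left 4hr at 37C, 5% CO2 before compound addition. After 23hr of treatment, CellTiter-Fluor reagent is added for 1hr at 37C and fluorescence is measured.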

A short description of experiment [14]: qHTS assay to identify small molecule antagonists of the sonic hedgehog signaling (Shh) pathway - cell viability counter screen (AID 1259367). Further: nearly all actives have a fitted effect of over 55% in size. The method, boiled down:
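Cells: 3T3 Gli1-Luc, 2,000/well, 4 hr pre-incubation. Compounds in DMSO, then conditioned medium. Incubation 24 hr, 37C, 5% CO2. CellTiter-Fluor at 23 hr, 1 hr, fluorescence.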

Experiment [15] can be described thus: qHTS assay to identify small molecule agonists of the sonic hedgehog signaling (Shh) pathway (AID 1259368; calls by dose curve;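 further: NIH/3T3-derived 3T3Gli1-Luc cells carrying a stable Gli1-driven firefly luciferase reporter; series mostly up to about 92 µM; nearly all actives have a fitted effect of over 15% in size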). The essentials:
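NIH/3T3-derived 3T3Gli1-Luc cells with stably integrated Gli1-driven firefly luciferase, 2,000 cells/well, compounds added after 4 hr. Incubated 24 hr at 37C, 5% CO2; luminescence read after 30 min with luciferase reagent at room temperature.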

Experiment [16] is described as follows: qHTS RealTime-Glo MT Cell Viability Assay in HEK293 cells - 8 hour (AID 1224887). The essentials:
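600 cells/well were plated with the nonlytic NanoLuc/prosubstrate reagent, pre-incubated 5 h, then given 23 nL of compound in DMSO. Incubation at 37 C for 40 h, with luminescence from viable-cell-reduced substrate read repeatedly from 0 h.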

Experiment [17] is described as follows: qHTS assay to identify small molecule antagonists of the estrogen receptor alpha (ER-alpha) signaling pathway using the BG1 cell line in the presence of 0.1 nM 17-beta-estradiol - cell viability counter screen (AID 1259241). Further: nearly all actives have a fitted effect of over 40% in size. The essentials: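 Cells were plated and left 24 hr, compounds in DMSO were pinned in, 17beta-estradiol was added to 0.1 nM final, and after 22 hr CellTiter-Fluor reagent was added for 30 min before fluorescence was read.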

Experiment [18] can be described thus: qHTS assay to identify small molecule phospholipidosis (PLD) inducers (AID 1259344; active means well fitted curve in the direction sought with a large enough effect; an effect the other way counts as inactive or inconclusive). The method, boiled down:
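Phospholipidosis is scored by imaging LipidTOX-stained pits in HepG2 cells exposed to compound for 24 h at 37 C; pit counts and integrated intensities per well and per cell serve as outputs.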
On the % scale 0 is the no-effect control and ±100 the full control effect.

Estrogen receptor (Homo sapiens), sequence (P03372 whole entry, looked up): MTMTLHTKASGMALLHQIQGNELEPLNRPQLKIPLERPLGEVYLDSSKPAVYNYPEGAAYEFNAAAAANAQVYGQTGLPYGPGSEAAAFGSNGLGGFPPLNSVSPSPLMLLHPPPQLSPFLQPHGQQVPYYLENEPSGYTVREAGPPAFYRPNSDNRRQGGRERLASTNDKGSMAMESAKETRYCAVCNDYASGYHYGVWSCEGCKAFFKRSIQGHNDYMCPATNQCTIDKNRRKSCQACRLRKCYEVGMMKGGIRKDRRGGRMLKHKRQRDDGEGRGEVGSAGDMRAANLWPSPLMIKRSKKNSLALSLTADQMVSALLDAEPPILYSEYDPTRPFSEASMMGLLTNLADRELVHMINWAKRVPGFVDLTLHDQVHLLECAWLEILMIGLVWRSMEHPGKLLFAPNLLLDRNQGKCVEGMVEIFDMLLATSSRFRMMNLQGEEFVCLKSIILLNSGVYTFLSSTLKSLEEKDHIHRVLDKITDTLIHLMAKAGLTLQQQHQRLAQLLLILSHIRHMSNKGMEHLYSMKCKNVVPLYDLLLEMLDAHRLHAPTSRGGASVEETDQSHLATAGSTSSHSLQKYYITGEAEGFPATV

Consider `C=C(C)C(=O)OCCOCC`, for which the Potency entry in experiment [1], in experiment [2], in experiment [3], in experiment [4], in experiment [5] and in experiment [6] was “inactive” throughout. Moreover, the Potency result in experiment [7], in experiment [8], in experiment [9], in [11], in [12] and in experiment [13] was “inactive” each time. Also, the Potency entry in [14] is “inactive”. The Potency in experiment [10] is 54.7 µM (active). The result in [15] was inactive.
For `O=C1c2ccccc2S(=O)(=O)N1CCCCN1CCN(c2ncccn2)CC1`, the Potency entry in experiment [1], in [2], in experiment [3], in experiment [4], in experiment [5] and in experiment [16] was “inactive” each time. In addition, the Potency entry in [6], in experiment [7], in experiment [8], in experiment [17], in experiment [9] and in experiment [10] was “inactive” throughout. The Potency entry in [18], in [11], in [12], in experiment [13] and in [14] was “inactive” throughout. The result in experiment [15] was inactive.
Consider `O=C(NCCO[N+](=O)[O-])c1cccnc1`, for which the Potency entry in experiment [1], in experiment [2], in [3], in experiment [4], in experiment [5] and in experiment [16] was “inactive” throughout. Also, the Potency entry in experiment [7], in experiment [8], in [17], in experiment [9], in experiment [18] and in experiment [11] was “inactive” in each case. In addition, the Potency entry in [12], in [13] and in [14] was “inactive” each time. The result in experiment [15] was inactive.
`CC1(c2ccccc2)OC(C(=O)O)=CC1=O` (configuration not stated): the Potency entry in [1], in experiment [2], in experiment [4], in experiment [5], in experiment [16] and in experiment [6] was “inactive” each time. The Potency entry in experiment [7], in experiment [8], in experiment [17], in experiment [9], in experiment [18] and in [11] was “inactive” in each case. Also, the Potency entry in experiment [12], in experiment [13] and in experiment [14] was “inactive” each time. Further, the outcome in [15] was inactive.
In the case of `Brc1c2ccccc2c(Br)c2ccccc12`, the values for the cytotoxicity increase in [1] and in [2] were -2.57% [at 6.97 µM] and 2.42% [at 6.97 µM], respectively. Moreover, the activity change, negative = cytotoxic in experiment [4] was -0.25% [at 6.97 µM]. Also, the activity change, negative = cytotoxicity was 1.98% [at 6.97 µM] in experiment [5]; -3.92% [at 6.97 µM] in [16]; 2.26% [at 6.97 µM] in [7]; 3.89% [at 8.39 µM] in experiment [17]; 1.69% [at 8.39 µM] in [12]. Further, the activity change in experiment [6] was -0.0109% [at 6.97 µM, active compounds read high]; in [15] it was -0.511% [at 8.39 µM]. Moreover, the results for the viability change, negative = cytotoxic in [9], in experiment [13] and in experiment [14] were 2.88% [at 8.39 µM], 2.56% [at 8.39 µM] and -7.11% [at 8.39 µM], respectively. Besides, the activity change, negative = inhibition was 0.899% [at 8.39 µM] in experiment [10] and 3.07% [at 8.39 µM] in experiment [11].
On to `C=CC(=O)OCCOc1ccccc1`, for which the Potency result in experiment [1], in experiment [2], in experiment [3], in experiment [4], in experiment [5] and in [16] was “inactive” throughout. In addition, the Potency entry in [6], in experiment [7], in experiment [8], in experiment [17], in experiment [9] and in experiment [11] was “inactive” each time. Besides, the Potency entry in [14] was “inactive”. Besides, the Potency in experiment [13] was 68.5 µM (active). In addition, the result in experiment [15] was inactive.
With `CCCC(=O)Nc1ccc(O)c(C(C)=O)c1`, the Potency entry in [1], in experiment [2], in experiment [3], in experiment [4], in experiment [5] and in [16] was “inactive” in each case. Moreover, the Potency result in experiment [6], in [7], in experiment [8], in experiment [17], in experiment [9] and in experiment [10] was “inactive” throughout. Besides, the Potency result in experiment [11], in experiment [12], in [13] and in [14] was “inactive” each time. The molecule was called inactive in [15].
